The values that follow come from PubChem BioAssay (Tox21).

A short description of assay [1]: Nuclear factor erythroid 2-related factor 2/antioxidant responsive element (Nrf2/ARE) small molecule agonists: qHTS cell viability counter screen in human keratinocytes (AID 1919968; active means well fitted curve in the direction sought with a large enough effect in the repeat runs; an effect the other way counts as inactive or inconclusive; further: nearly all actives have a fitted effect of over 55% in size; further: potency means the concentration at half of the fitted maximal effect). An outline of the steps:
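HaCaT ARE reporter line, 1,500 cells/well; 5 h settle, 37 C/5% CO2; cpd in DMSO pinned; 23 h exposure; CellTiter-Fluor, 1 h; fluorescence.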

A short description of assay [2]: Nuclear factor erythroid 2-related factor 2/antioxidant responsive element (Nrf2/ARE) small molecule agonists: luciferase reporter gene qHTS assay in human keratinocytes (AID 1919969). Further: nearly all actives have a fitted effect of over 35% in size. Further: potency means the concentration at half of the fitted maximal effect. Background: A reporter such as luciferase makes a cellular process visible.
Assay [3] deals with Gonadotropin-releasing hormone receptor (Homo sapiens) (UniProt P30968). The assay is described as follows: Human gonadotropin-releasing hormone receptor (GnRHR) small molecule agonists, calcium flux assay in GnRHR-HEK293 cells (AID 1920063). Further: nearly all actives have a fitted effect of over 35% in size. An outline of the steps: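 GnRHR-HEK293, 1500 cells/well, 18 h 37 C/5% CO2; Ca dye 1 h 37 C; cpd pinned (DMSO), agonist mode; kinetic FL 480/540, 3 min, 1 s reads; 15 conc, n=3.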
Sequence of Gonadotropin-releasing hormone receptor (Homo sapiens) (P30968 whole entry, looked up): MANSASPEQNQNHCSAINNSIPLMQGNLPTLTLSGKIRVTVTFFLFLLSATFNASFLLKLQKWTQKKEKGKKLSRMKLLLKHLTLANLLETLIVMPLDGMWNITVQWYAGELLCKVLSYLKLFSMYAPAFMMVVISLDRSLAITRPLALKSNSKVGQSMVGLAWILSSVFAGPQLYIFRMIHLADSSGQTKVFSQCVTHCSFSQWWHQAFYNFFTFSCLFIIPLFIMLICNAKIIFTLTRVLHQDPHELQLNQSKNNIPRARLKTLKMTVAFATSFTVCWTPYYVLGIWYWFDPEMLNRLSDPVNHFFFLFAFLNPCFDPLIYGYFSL
(A change in cytosolic calcium serves as a functional read-out for many receptors and channels.)

Assay [4] addresses KiSS-1 receptor (Homo sapiens) (UniProt Q969F8). The assay is described as follows: Human kisspeptin (KISS1R) small molecule agonists, calcium flux assay in KISS1R-HEK293 cells (AID 1920064; active means well fitted curve in the direction sought with a large enough effect in the repeat runs; an effect the other way counts as inactive or inconclusive). An outline of the steps: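 Stable human KISS1R HEK293 line; 18 h plating, 37 C/5% CO2; calcium dye 1 h 37 C; compound pin transfer; kinetic fluorescence Ex/Em 480/540, 3 min.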
Assay [5] in a line: G protein-coupled receptor (GPCR) small molecule agonists, calcium flux assay: HEK293 wild type cell line counter screen (AID 1920065). An outline of the steps:
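Kinetic fluorescence at Ex/Em 480/540, recorded every second over 3 min, served as the read-out after compound addition. Each compound was tested at 15 concentrations in triplicate on cells pre-loaded with calcium dye for 1 h.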

The nature of assay [6]: p53 small molecule agonists, cell-based qHTS assay with human liver microsomes (AID 1963577).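 Further: p53 response element beta-lactamase reporter cells with liver microsomes plus NADPH.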 Put shortly:
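Reporter activation was measured by LiveBLAzer fluorescence intensity in p53RE-bla cells, which had been exposed to compounds for 16 h at 37 C alongside 0.5 mg/mL human liver microsomes and 0.5 mg/mL NADPH (final concentrations).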
For orientation: Quantitative high-throughput screening tests each substance at several concentrations.

Assay [7] can be described thus: p53 small molecule agonists, cell-based qHTS assay with rat liver microsomes (AID 1963578). Put shortly:
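Compound in DMSO added to p53RE-bla cells 5 h post-plating; rat microsomes/NADPH 0.5 mg/mL final; 16 h, 37 C; LiveBLAzer 2 h RT.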

Assay [8] is described as follows: p53 small molecule agonists, cell-based qHTS assay with human liver microsomes: qHTS cell viability counter screen (AID 1963579). Further: nearly all actives have a fitted effect of over 45% in size. An outline of the steps:
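HLM-supplemented (0.5 mg/mL final) and NADPH-supplemented (0.5 mg/mL final) p53RE-bla cultures, 4,000 cells per well, were dosed with compounds in DMSO for 16 h at 37 C; luminescent ATP detection (CellTiter-Glo, 30 min, room temperature) quantified surviving cells.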

Assay [9] can be described thus: p53 small molecule agonists, cell-based qHTS assay with rat liver microsomes: qHTS cell viability counter screen (AID 1963580). Further: nearly all actives have a fitted effect of over 45% in size. An outline of the steps:
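HCT-116 p53RE-bla, 4,000 cells/well, 5 h pre-incubation; cpd + rat liver microsomes 0.5 mg/mL + NADPH 0.5 mg/mL (final); 16 h, 37 C; CellTiter-Glo, 30 min RT; luminescence.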

Assay [10] in a line: p53 small molecule agonists, cell-based qHTS assay: qHTS cell viability counter screen (AID 1963581). Further: nearly all actives have a fitted effect of over 45% in size. Put shortly: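 HCT-116 p53RE-bla cells, 4,000/well, plated 5 h before compound pin transfer; 16 h at 37 C; bla substrate 2 h RT; then CellTiter-Glo, 30 min RT, luminescence.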
Assay [11] concerns the target 5-hydroxytryptamine receptor 2A (Homo sapiens) (UniProt P28223). The assay is described as follows: 5-hydroxytryptamine receptor 2A (HTR2A) small molecule antagonists, cell-based qHTS assay (AID 1963586). Further: nearly all actives have a fitted effect of over 45% in size. Put shortly: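 Antagonist-mode intracellular calcium assay: DOI (4 nM) added after 5 min compound pre-incubation at room temperature to dye-loaded HTR2A-CHO cells. Fluorescence followed for 3 min, sampled every second.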

Assay [12] shares this target. Description: 5-hydroxytryptamine receptor 2A (HTR2A) small molecule agonists, cell-based qHTS assay (AID 1963587). Further: nearly all actives have a fitted effect of over 30% in size. Put shortly:
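Kinetic calcium-flux fluorescence (2 min, 1 sec intervals) after compound addition in agonist mode. HTR2A-CHO cells were cultured 18 h, then dye-loaded 1 h at 37 C.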

The target of assay [13] is Muscarinic acetylcholine receptor M1 (Homo sapiens) (UniProt P11229). Description: Cholinergic receptor muscarinic 1 (CHRM1) small molecule antagonists, cell-based qHTS assay (AID 1963588). Further: nearly all actives have a fitted effect of over 40% in size. An outline of the steps:
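CHRM1-CHO calcium-flux assay, antagonist mode. Cells were seeded 18 h, dye-loaded 1 h at 37 C and given compound for 5 min at RT, then acetylcholine was added at 50nM. FDSS fluorescence was read 3 min; 15 concentrations, three runs.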

Assay [14] shares this target. The assay is described as follows: Cholinergic receptor muscarinic 1 (CHRM1) small molecule agonists, cell-based qHTS assay (AID 1963589). Further: nearly all actives have a fitted effect of over 35% in size. An outline of the steps: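 Human M1 in stable CHO line; 18 h plating, 1 h dye load 37 C; cpd added (agonist mode); Ca2+ fluorescence kinetic read, 1 s intervals; 15 conc, 3 runs.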
The target of assay [15] is Beta-2 adrenergic receptor (Homo sapiens) (UniProt P07550). The assay is described as follows: Adrenergic beta2 receptor (ADRB2) small molecule antagonists, cell-based qHTS assay (AID 1963592). Further: series mostly up to about 92 µM; nearly all actives have a fitted effect of over 50% in size. An outline of the steps: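 Cells (CHO, stable ADRB2 overexpression) incubated 18-20hr at 37C; compounds added from DMSO; agonist mix (1nM isoproterenol, 100uM IBMX, 25uM Ro-20-1724) added; 0.5hr RT; d2-cAMP and anti-cAMP-cryptate added; 1hr RT; 665/615 nm read.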
Sequence of Beta-2 adrenergic receptor (Homo sapiens) (P07550 whole entry, looked up): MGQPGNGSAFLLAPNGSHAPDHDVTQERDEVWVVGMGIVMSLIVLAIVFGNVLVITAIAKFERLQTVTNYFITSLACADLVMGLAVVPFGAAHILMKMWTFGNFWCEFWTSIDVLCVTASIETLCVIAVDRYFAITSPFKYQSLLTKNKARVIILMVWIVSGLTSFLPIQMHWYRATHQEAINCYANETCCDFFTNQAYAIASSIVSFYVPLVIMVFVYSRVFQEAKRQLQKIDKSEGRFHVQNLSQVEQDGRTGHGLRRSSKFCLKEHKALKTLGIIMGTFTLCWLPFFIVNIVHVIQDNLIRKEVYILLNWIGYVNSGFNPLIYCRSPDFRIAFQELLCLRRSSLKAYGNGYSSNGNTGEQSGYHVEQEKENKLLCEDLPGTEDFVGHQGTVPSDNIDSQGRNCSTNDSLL

The target in assay [16] is D(2) dopamine receptor (Homo sapiens) (UniProt P14416). The assay is described as follows: Dopamine D2 receptor (DRD2) small molecule agonists, cell-based qHTS assay (AID 1963594). Further: nearly all actives have a fitted effect of over 35% in size. Put shortly:
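cAMP accumulation in DRD2-HEK293 cells measured by HTRF after 1 h detection; compounds added 10 min before NKH477 (200nM […]) forskolin-analogue stimulation, 30 min at room temperature, with Ro20-1724 present at 0.1 mM final.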

Assay [17] shares this target. Description: Dopamine D2 receptor (DRD2) small molecule antagonists, cell-based qHTS assay (AID 1963595; active means well fitted inhibition curve with a large enough effect in the signal ratio in the repeat runs, with a control signal flat; the % refers to the signal ratio). An outline of the steps:
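Readout: HTRF cAMP, cAMP-d2 competing with cellular cAMP for anti-cAMP cryptate, read after 1 h. Cells: DRD2-HEK293. Conditions: 0.1 mM Ro20-1724, 12 nM quinpirole, 200 nM NKH477, 30 min RT.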

Assay [18] in a line: cAMP Responsive Elements (CRE) small molecule antagonists, cell-based qHTS assay (AID 1963591; active means well fitted inhibition curve with a large enough effect in the signal ratio in the repeat runs, not every such curve was filed as active; the % refers to the signal ratio). An outline of the steps: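 Beta-lactamase reporter read by FRET substrate (LiveBLAzer B/G) after 2 h at room temperature. CRE-bla HEK293T cells had received compound plus 0.25 uM (final) NKH477 for 3 h at 37 °C.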
In assay [19] the target is Beta-2 adrenergic receptor (Homo sapiens) (UniProt P07550). Description: Adrenergic beta2 receptor (ADRB2) small molecule agonists, cell-based qHTS assay (AID 1963593).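 Further: CHO cells stably overexpressing human ADRB2.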 Put shortly:
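CHO cells stably over-expressing ADRB2 were plated overnight at 37C, then dosed with compounds plus a stimulation mix containing 100uM IBMX and 25uM Ro-20-1724 for 0.5hr at room temperature. cAMP was measured by HTRF competition, 1hr.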

Assay [20] in a line: cAMP Responsive Elements (CRE) small molecule agonists, cell-based qHTS assay (AID 1963590). Put shortly: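 HEK 293T CRE-bla, 2,000 cells/well, 18 h preincubation 37 C/5% CO2; cpds (DMSO) pinned, 3 h; LiveBLAzer B/G FRET substrate, 2 h RT.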

Each structure is given as a SMILES string. Values without a mark were called inactive. Inconclusive results are not listed. Active and inactive are the calls of the source. Unless noted, the call rests on the fitted dose curve.

Sequence of D(2) dopamine receptor (Homo sapiens) (P14416 whole entry, looked up): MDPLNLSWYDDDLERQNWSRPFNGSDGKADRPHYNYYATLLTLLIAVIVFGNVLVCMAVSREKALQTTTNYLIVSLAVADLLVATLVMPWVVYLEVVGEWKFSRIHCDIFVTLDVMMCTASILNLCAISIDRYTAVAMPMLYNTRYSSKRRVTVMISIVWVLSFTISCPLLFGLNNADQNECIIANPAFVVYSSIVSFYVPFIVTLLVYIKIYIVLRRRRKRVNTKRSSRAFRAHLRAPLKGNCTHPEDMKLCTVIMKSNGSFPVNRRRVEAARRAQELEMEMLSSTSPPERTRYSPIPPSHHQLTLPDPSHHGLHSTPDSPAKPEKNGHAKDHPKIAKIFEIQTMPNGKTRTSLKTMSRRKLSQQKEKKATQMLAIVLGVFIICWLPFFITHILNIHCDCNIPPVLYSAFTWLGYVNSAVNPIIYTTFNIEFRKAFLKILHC
Sequence of Muscarinic acetylcholine receptor M1 (Homo sapiens) (P11229 whole entry, looked up): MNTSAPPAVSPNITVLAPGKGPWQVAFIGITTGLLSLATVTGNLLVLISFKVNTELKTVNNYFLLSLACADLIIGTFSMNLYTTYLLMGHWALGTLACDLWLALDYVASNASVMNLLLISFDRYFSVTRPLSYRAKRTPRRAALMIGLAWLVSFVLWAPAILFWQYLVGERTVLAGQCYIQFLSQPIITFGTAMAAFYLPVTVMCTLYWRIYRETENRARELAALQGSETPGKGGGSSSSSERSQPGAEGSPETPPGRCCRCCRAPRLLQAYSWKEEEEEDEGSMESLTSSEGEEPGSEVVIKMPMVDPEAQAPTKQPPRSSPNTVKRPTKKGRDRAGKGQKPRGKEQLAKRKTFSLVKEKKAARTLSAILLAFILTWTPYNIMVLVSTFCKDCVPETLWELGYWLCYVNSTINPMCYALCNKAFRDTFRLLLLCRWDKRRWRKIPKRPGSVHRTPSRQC
Sequence of KiSS-1 receptor (Homo sapiens) (Q969F8 whole entry, looked up): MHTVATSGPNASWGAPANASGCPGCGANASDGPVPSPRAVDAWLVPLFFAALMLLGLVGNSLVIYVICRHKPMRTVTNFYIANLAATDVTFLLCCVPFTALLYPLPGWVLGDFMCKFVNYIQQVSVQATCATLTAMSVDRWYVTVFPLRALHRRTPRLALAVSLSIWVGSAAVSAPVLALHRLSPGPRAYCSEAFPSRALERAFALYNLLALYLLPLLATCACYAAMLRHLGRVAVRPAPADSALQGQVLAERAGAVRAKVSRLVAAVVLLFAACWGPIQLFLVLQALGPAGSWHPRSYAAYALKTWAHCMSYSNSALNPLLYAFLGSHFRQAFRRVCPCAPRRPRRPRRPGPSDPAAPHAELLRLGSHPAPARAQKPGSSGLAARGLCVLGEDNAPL
Sequence of 5-hydroxytryptamine receptor 2A (Homo sapiens) (P28223 whole entry, looked up): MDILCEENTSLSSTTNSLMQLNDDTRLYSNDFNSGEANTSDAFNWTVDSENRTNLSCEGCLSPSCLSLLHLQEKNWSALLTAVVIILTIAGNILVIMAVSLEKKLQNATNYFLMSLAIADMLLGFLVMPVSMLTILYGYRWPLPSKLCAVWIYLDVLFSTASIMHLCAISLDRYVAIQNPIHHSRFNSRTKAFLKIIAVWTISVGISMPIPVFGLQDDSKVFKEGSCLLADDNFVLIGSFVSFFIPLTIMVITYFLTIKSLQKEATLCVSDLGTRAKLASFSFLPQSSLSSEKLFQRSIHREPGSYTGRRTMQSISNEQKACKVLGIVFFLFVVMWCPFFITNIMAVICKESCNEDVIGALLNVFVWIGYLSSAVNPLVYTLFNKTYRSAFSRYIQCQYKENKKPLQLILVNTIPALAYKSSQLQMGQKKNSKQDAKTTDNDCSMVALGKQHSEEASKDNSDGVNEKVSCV

Turning to `CC(C(=O)O)c1ccc(/C=C2\CCCCC2=O)cc1` (stereo not drawn), the Potency result in assay [1], in assay [3], in assay [6], in assay [7], in assay [8] and in [9] was “inactive” in each case. Moreover, the Potency result in [10], in [11], in assay [12], in assay [13], in [14] and in assay [15] was “inactive” each time. The Potency entry in assay [16] and in assay [17] was “inactive” in each case. In addition, the Potency in [2] is 23.7 µM (active). The outcome in assay [4] and in [5] was inactive.

In the case of `Cc1cc(SC2=C(O)C[C@@](CCc3ccc(N)cc3)(C(C)C)OC2=O)c(C(C)(C)C)cc1CO`, the Potency entry in [1], in assay [2], in [3], in [6], in assay [7] and in [8] was “inactive” each time. Moreover, the Potency entry in assay [9], in assay [10], in [11], in assay [12], in assay [13] and in assay [14] was “inactive” throughout. Further, the Potency entry in [16] is “inactive”. Besides, the outcome in assay [4] and in assay [5] was inactive.

With `Nc1ccc(Cl)c([N+](=O)[O-])c1`, the Potency result in assay [1], in assay [3], in assay [6], in assay [7], in assay [8] and in assay [9] was “inactive” in each case. In addition, the Potency result in [10], in assay [11], in assay [12], in [13], in assay [14] and in assay [18] was “inactive” in each case. In addition, the Potency result in assay [19], in assay [16] and in [17] was “inactive” throughout. For the same compound, the Potency in assay [2] is 54.5 µM (active). Also, the outcome in assay [4] and in [5] was inactive.

Turning to `CC(C)(O)CCc1ccccc1`, the Potency entry in assay [1], in assay [2], in assay [3], in [6], in assay [7] and in [8] was “inactive” throughout. Further, the Potency result in assay [9], in assay [10], in [11], in assay [12], in assay [14] and in [20] was “inactive” in each case. Moreover, the Potency entry in [18], in assay [19], in [16] and in assay [17] was “inactive” in each case. The outcome in assay [4] and in assay [5] was inactive.

In the case of `N#Cc1ccc(C/C(=N/NC(=O)Nc2ccc(OC(F)(F)F)cc2)c2cccc(C(F)(F)F)c2)cc1`, the Potency result in [1], in assay [2], in assay [3], in assay [6], in assay [7] and in [8] was “inactive” each time. Further, the Potency entry in [9], in [10], in [11], in assay [12], in assay [13] and in assay [14] was “inactive” throughout. Besides, the Potency entry in assay [18], in assay [15], in [16] and in assay [17] was “inactive” in each case. The outcome in assay [4] and in assay [5] was inactive.

With `C=CC(=O)OCC(O)COc1ccccc1` (stereo not drawn), the Potency in [1] is 61.1 µM (active); in assay [2], 68.6 µM (active). The Potency result in [3], in [6], in [7], in assay [8], in assay [9] and in [10] was “inactive” in each case. Besides, the Potency entry in assay [11], in [12], in assay [13], in assay [14], in assay [15] and in assay [16] was “inactive” each time. Besides, in assay [17], the Potency result is “inactive”. The result in [4] and in assay [5] was inactive.
